# Hits are enriched below; roughly 27% of the tested compounds scored in any of these assays.
# CYP2C9 inhib – blockers of cytochrome P450 2C9 activity – biochemical, luminescence, ADME assay, primary screen. inhibition, % at 5 µM. AID 777, 2007. 96,000 tested, 20% active. P11712. CYP2C9 Supersomes, luciferin-H conversion;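 active means blocking of liver enzyme CYP2C9 beyond about 50% at 5 µM, limit read from the data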
# PTK2B oligo ant – antagonists of Pyk2 self-association, primary screen, Q293 cells, FERM NanoBiT luminescence, HTS | active compounds read low | z-score (the deposit names both 25 µM and 10 µM) | 99,000 tested, 0.83% active | AID 1347419, 2020;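 active means Z-score of -3 or lower, scaled per plate to the spread of control and sample wells; inactive means z-score above -3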;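 further: negative z-score means lost luminescence so less FERM oligomerization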
# CYP2C9 activ – human CYP2C9 activators, primary screen, biochemical, luminescence; recombinant CYP2C9, luciferin-H conversion; active compounds read high; factor 1 = untreated enzyme, 0 = blocked; activation factor at 5 µM; 96,000 tested, 1.4% active; AID 1024, 2008;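 active means activation factor of 2 or more for CYP2C9 at a 5 µM dose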
# CYP2C19 inh – blockers of cytochrome P450 2C19 activity – biochemical, luminescence, ADME assay, primary screen; CYP2C19 Supersomes, luciferin-H EGE luminescence, 30 min; 96,000 tested, 21% active; inhibition, % at 5 µM; P33261;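 active means CYP2C19 inhibition above a set limit at 5 µM in the primary screen, cut at about 50% in these data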
# Target sequence (P33261 whole entry, looked up): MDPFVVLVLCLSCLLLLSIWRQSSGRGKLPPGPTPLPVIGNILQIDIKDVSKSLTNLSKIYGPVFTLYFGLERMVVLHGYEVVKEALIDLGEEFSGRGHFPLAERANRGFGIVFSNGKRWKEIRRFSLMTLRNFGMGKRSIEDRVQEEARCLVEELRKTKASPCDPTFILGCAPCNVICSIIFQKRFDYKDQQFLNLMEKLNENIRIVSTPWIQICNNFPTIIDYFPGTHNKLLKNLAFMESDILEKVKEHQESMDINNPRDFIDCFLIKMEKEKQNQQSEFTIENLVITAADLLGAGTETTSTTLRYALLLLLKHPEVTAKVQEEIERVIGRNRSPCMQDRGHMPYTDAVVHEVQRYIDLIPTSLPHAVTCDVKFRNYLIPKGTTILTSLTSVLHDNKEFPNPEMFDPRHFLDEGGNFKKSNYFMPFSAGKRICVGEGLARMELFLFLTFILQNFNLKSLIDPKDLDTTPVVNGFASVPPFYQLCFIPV
# CYP2C19 activ – human CYP2C19 activators, primary screen, biochemical, luminescence; Cytochrome P450 2C19 (Homo sapiens), P33261; recombinant CYP2C19, luciferin-H EGE luminescence; active compounds read high; 0 = fully inhibited enzyme, 1 = untreated enzyme; activation factor at 5 µM; 96,000 tested, under 10 active;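 active means activation factor of at least 2 at 5 µM in the primary screen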
# Cav3 T inh – Cav3.2 calcium influx blockers – cell-based, Fluo-4 calcium fluorescence, FDSS, MLSMR library, primary screen | Cav3.2-expressing cells; active compounds read low | B-score at 10 µM | 100,000 tested, 4% active;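 active means single-dose well whose peak fluorescence ratio is a statistical outlier from its plate by either plate-standardised score or position-corrected B-score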
# Numbers stand for hits; i = inactive; nt = not tested or not shown.
SMILES,CYP2C9 inhib,PTK2B oligo ant,CYP2C9 activ,CYP2C19 inh,CYP2C19 activ,Cav3 T inh
Cc1nc(N2CCOCC2)c2oc3ccccc3c2n1,i,i,i,i,i,i
COC(=O)C(CC(C)C)NC(=O)CSc1nc(-c2ccccc2)c(C#N)c(=O)[nH]1 (stereo unspecified),88.3,i,i,65.4,i,i
CCN1C(=O)c2cccc3c(NC(=O)c4ccc(S(=O)(=O)N5CCOCC5)cc4)ccc1c23,74,i,i,i,i,i
COc1cc(C2CC(=O)c3cnc(N)nc3C2)cc(OC)c1OC (stereo unspecified),i,i,i,i,i,i
CC(C)CC(=O)Nc1cc(NC(=O)CC(C)C)cc(C(=O)NC(C)(C)C)c1,i,i,i,i,i,i
O=c1oc2ccccc2n1Cc1ccccc1Cl,nt,nt,nt,nt,nt,i
C[C@@]12CCC=C[C@H]1[C@H](c1ccc(C(F)(F)F)cc1)N(Cc1ccccc1)C2=O,nt,nt,nt,nt,nt,i
Cc1ccc(CSC2=Nc3sccc3C3=NC(=O)CN23)cc1,i,i,i,66.1,i,i
CCCCCC(=O)Nc1nc(C)c(-c2csc(Nc3ccccc3OC)n2)s1,i,nt,i,i,i,i
O=S1(=O)CCN(Cc2ccc(Cl)c(Cl)c2)CC1,i,i,i,54,i,i
Nc1ccc(Nc2nc(-c3ccncc3)cs2)cc1,62,i,i,61,i,i
CC1CCCCN1CCNC(=O)c1ccc2c(=O)n(CCc3ccccc3)c(=O)[nH]c2c1 (stereo unspecified),i,i,i,i,i,nt
O=C(CN1CCOCC1)Nc1ncc(Cc2cccc3ccccc23)s1,i,i,i,i,i,i
CCOC(=O)c1cc(C#N)c(SCC(=O)c2cc(C#N)c(SC)nc2C)nc1C,99,i,i,i,i,nt
COc1ccc(Br)cc1CNC(=O)CCN1C(=O)COc2ccccc21,i,i,i,80.8,i,i
Cc1ccccc1OCc1nnc(SCC(=O)Nc2ccc3c(c2)OCO3)n1C,i,i,i,76.0,i,i
COc1ccc(C2/C=C\CN(C(=O)Oc3ccc(C(F)(F)F)cc3)CC(=O)N2Cc2ccc(F)cc2)cc1 (stereo unspecified),nt,nt,nt,nt,nt,i
O=C(NCc1cccs1)C1CCCN(S(=O)(=O)c2ccc3c(c2)OCO3)C1 (stereo unspecified),i,i,2.1,i,i,i
COC(C[C@H]1O[C@H]1[C@@H](O)[C@H](C)OCc1ccccc1)OC,nt,nt,nt,nt,nt,i
CC(C)(C)n1nnnc1CN1C2CCC1CC(NC(=O)Nc1ccccc1)C2 (stereo unspecified),53,i,i,i,i,i
CC(=O)OC1C(OC(C)=O)N(C(C)=O)C(=O)N1C(C)=O (stereo unspecified),i,i,i,i,i,i
O=C(O)c1ccc(COc2c(F)c(F)cc(F)c2F)cc1,i,i,i,i,i,i
CC(C)(C)C(=O)Nc1ncc(C(F)(F)F)cc1Cl,i,i,i,i,i,i
CN(C)c1nc2ccc(OCCN3CCCCC3)cc2s1,i,i,i,i,i,i
Cc1ccc(SCCN2CCN(CC(C)C)CCC2=O)cc1,nt,nt,nt,nt,nt,i
SMILES,CYP2C9 inhib,PTK2B oligo ant,CYP2C9 activ,CYP2C19 inh,CYP2C19 activ,Cav3 T inh
Cc1ccc(C)c(-c2cc(C(=O)Nc3nccs3)c3ccccc3n2)c1,i,i,i,i,i,i
CNCc1cc2ccc(C)cc2[nH]c1=O,i,i,i,i,i,i
CCOCCCn1c(=NC(=O)c2ccc(OC)c(OC)c2)c(C#N)cc2c(=O)n3cccc(C)c3nc21,i,nt,i,i,i,nt
COc1ccc(Cl)cc1NC(=O)CCc1ccccc1,i,i,3,83,i,-4.6
O=S(=O)(NCCSc1ccc(Cl)cc1)c1ccc(F)cc1,57,i,i,i,i,-7.7
CCOC(=O)C1=C(C)NC(SCC(=O)OC)=C(C#N)C1c1ccc(C(=O)OC)cc1 (stereo unspecified),96,i,i,97,i,i
COc1ccc(CCNC(=O)CSc2nn(-c3ccccc3)c(=S)s2)cc1OC,nt,i,nt,nt,nt,nt
COc1ccc(-c2c3c(=O)n(C)c(=O)n(C)c3cn2-c2cc(OC)ccc2OC)cc1,63,i,i,i,i,i
c1ccc(COc2cccc(CN3CCN(c4ccccn4)CC3)c2)cc1,69.6,i,i,i,i,i
Cc1cc([N+](=O)[O-])ccc1NCc1ccccc1,51.9,i,i,87.2,i,i
CSc1cccc(NC(=O)CN(c2cccc(C)c2)S(C)(=O)=O)c1,62.0,i,i,72.5,i,-4.29
COc1cccc(-c2nc(-c3ccc4c(c3)-c3ccccc3S4(=O)=O)c(-c3ccccc3)[nH]2)c1OC,nt,i,nt,nt,nt,i
c1ccc2[nH]c(CN3CCN(c4ncnc5c4oc4ccccc45)CC3)nc2c1,55.0,i,i,i,i,i
O=C(Cc1cccs1)N1CCC(c2nc3c(nnn3Cc3ccccc3)c(=O)[nH]2)CC1,97,i,i,i,i,i
COc1ccc(O)c(/C=N/c2sc(C)c(C)c2C#N)c1,i,i,i,i,i,i
CCCS(=O)(=O)N1CCC(C(=O)NCC2CCCO2)CC1 (stereo unspecified),i,i,i,i,i,i
CC(=O)C(Sc1ccc2nnc(-c3ccc(C)cc3)n2n1)C(C)=O,i,nt,i,i,i,i
COc1cc(S(=O)(=O)n2nnc3ccccc32)c(OC)cc1Cl,nt,i,nt,nt,nt,i
Cc1ccc(CSc2nnc(C(F)(F)F)n2Cc2ccc(F)cc2)cc1,69.0,i,i,i,i,i
CCCn1c(=O)[nH]c(=O)c2[nH]cnc21,nt,nt,nt,nt,nt,i
Cc1cc(/C=C(\C#N)C(=O)OCC(=O)NC(=O)NC(C)(C)C)c(C)n1CCC(C)C,98,i,i,92,i,i
COC1CCCCC1NS(=O)(=O)c1ccccc1 (stereo unspecified),i,i,i,56.5,i,i
C#CC1CN(Cc2ccccc2)CC(C#C)N1C (stereo unspecified),i,i,i,i,i,i
COc1cc(-c2nc3cnccn3c2Nc2c(C)cccc2C)ccc1O,53.1,i,i,99.1,i,i
COc1ccc(CCNC(=O)CCC2COc3ccccc3O2)cc1OC (stereo unspecified),68,i,i,i,i,i
CCOc1ccccc1C(=O)OCC(=O)Nc1ncc(C(F)(F)F)cc1Cl,i,i,i,93,i,i
CC(C)CCn1c(Br)nc2c1c(=O)n(CC(N)=O)c(=O)n2C,i,i,i,i,i,i
Cc1ccc(S(=O)(=O)NCCOc2nc(N(C)C)nc(N3CCOCC3)n2)cc1,i,i,i,i,i,i

# Source: PubChem
